The target in experiment [1] is Phospholipid hydroperoxide glutathione peroxidase GPX4 (Homo sapiens) (UniProt P36969). The experiment can be described thus: Primary qHTS Assay for Inhibitors of Recombinant Selenoprotein Glutathione Peroxidase 4 (GPX4) (AID 1845192). Note: nearly all actives have a fitted effect of over 65% in size. The note with it: recombinant GPX4, GR-coupled NADPH fluorescence, 15 min; series mostly up to 50 µM. Summed up:
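qHTS, GR-coupled: GPX4 200 nM + cpd 30 min RT → GSH 1 mM, NADPH 0.5 mM, GR 100 nM → CHP 0.5 mM start; fluor 340/450 at t0 and t15 min; no-enzyme wells as control.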
In general terms: In qHTS, concentration-response curves come from the screen itself.

Experiment [2] in a line: Quantitative High-Throughput drug screen in 47 multiple myeloma cell lines against the NCATS MIPE library collection: EJM_DSMZ cell viability assay (AID 1918926; note: nearly all actives have a fitted effect of over 30% in size; note: potency is the fitted concentration of half-maximal effect). To be noted: EJM myeloma cell viability, CellTiter-Glo ATP, 48 h; series mostly up to 45.8 µM. Summed up: (§1)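 Myeloma cell lines, 500 cells per well, exposed to MIPE 4.0 library compounds for 48 h at 37C, 5% CO2. Viability from ATP by CellTiter-Glo luminescence; normalised to DMSO (100%) and media-only (0%) wells.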
In general terms: ATP-based viability assays read luminescence as a measure of living cells.

Experiment [3] in a line: Quantitative High-Throughput drug screen in 47 multiple myeloma cell lines against the NCATS MIPE library collection: Karpas417_ECACC cell viability assay (AID 1918961). Note: potency is the fitted concentration of half-maximal effect. The note with it: Karpas417 myeloma viability, CellTiter-Glo ATP luminescence, 48 h; viability (% of DMSO): at 45.8 µM (top of the series). Summed up:
(§2)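 Luminescent ATP measurement with CellTiter-Glo gives viability, scaled between DMSO-only wells (100%) and media-only wells (0%). Cells, 500 per well, faced library compounds for 48 hours at 37C.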

Experiment [4] can be described thus: Quantitative High-Throughput drug screen in 47 multiple myeloma cell lines against the NCATS MIPE library collection: KHM11_PLB cell viability assay (AID 1918962). Note: nearly all actives have a fitted effect of over 35% in size. To be noted: KHM11 myeloma cell viability, CellTiter-Glo ATP luminescence, 48 h; series mostly up to 45.8 µM. In outline:
(§3)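 qHTS of the MIPE 4.0 collection: 500 myeloma cells/well, 48 h drug exposure at 37C in 5% CO2, then CellTiter-Glo for 5 min at room temperature before luminescence reading.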

Experiment [5] in a line: Quantitative High-Throughput drug screen in 47 multiple myeloma cell lines against the NCATS MIPE library collection: JIM3_ECACC cell viability assay (AID 1918963; note: nearly all actives have a fitted effect of over 35% in size; note: potency is the fitted concentration of half-maximal effect). The note with it: JIM3 myeloma viability, CellTiter-Glo ATP, 48 h; series mostly up to 45.8 µM. Summed up: as §3
Experiment [6] in a line: Quantitative High-Throughput drug screen in 47 multiple myeloma cell lines against the NCATS MIPE library collection: JIM1_ECACC cell viability assay (AID 1918964; note: potency is the fitted concentration of half-maximal effect). The note with it: JIM1 myeloma viability, CellTiter-Glo ATP luminescence, 48 h; series mostly up to 45.8 µM. Summed up: as §1
Experiment [7] can be described thus: Quantitative High-Throughput drug screen in 47 multiple myeloma cell lines against the NCATS MIPE library collection: INA6_PLB cell viability assay (AID 1918965; note: nearly all actives have a fitted effect of over 55% in size; note: potency is the fitted concentration of half-maximal effect). To be noted: INA6 myeloma viability, CellTiter-Glo ATP luminescence, 48 h; series mostly up to 45.8 µM. In outline: as §2
The nature of experiment [8]: Quantitative High-Throughput drug screen in 47 multiple myeloma cell lines against the NCATS MIPE library collection: H1112_PLB cell viability assay (AID 1918967; note: nearly all actives have a fitted effect of over 30% in size; note: potency is the fitted concentration of half-maximal effect). To be noted: H1112 myeloma cells viability, ATP luminescence, 48 h; series mostly up to 45.8 µM. In outline: as §1
A short description of experiment [9]: Quantitative High-Throughput drug screen in 47 multiple myeloma cell lines against the NCATS MIPE library collection: AMO1_DSMZ cell viability assay (AID 1918927; note: nearly all actives have a fitted effect of over 30% in size; note: potency is the fitted concentration of half-maximal effect). To be noted: AMO1 myeloma cells viability, CellTiter-Glo ATP luminescence, 48 h; series mostly up to 45.8 µM. In outline: as §1
Experiment [10] in a line: Quantitative High-Throughput drug screen in 47 multiple myeloma cell lines against the NCATS MIPE library collection: ARD_JJKsccE7 cell viability assay (AID 1918929; note: potency is the fitted concentration of half-maximal effect). The note with it: ARD myeloma cell line viability, CellTiter-Glo, 48 h; series mostly up to 45.8 µM. Summed up: as §1
Experiment [11] in a line: Quantitative High-Throughput drug screen in 47 multiple myeloma cell lines against the NCATS MIPE library collection: KMM1_JCRB cell viability assay (AID 1918960). Note: nearly all actives have a fitted effect of over 30% in size. Note: potency is the fitted concentration of half-maximal effect. The note with it: KMM1 myeloma viability, CellTiter-Glo ATP luminescence, 48 h; series mostly up to 45.8 µM. Summed up: (§4)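 Each line was plated at 500 cells/well and treated 48 h with library drugs. Viability came from CellTiter-Glo luminescence relative to DMSO and cell-free medium controls.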

Experiment [12] in a line: Quantitative High-Throughput drug screen in 47 multiple myeloma cell lines against the NCATS MIPE library collection: Delta47_JCRB cell viability assay (AID 1918925; note: nearly all actives have a fitted effect of over 45% in size; note: potency is the fitted concentration of half-maximal effect). To be noted: Delta47 myeloma viability, CellTiter-Glo ATP, 48 h; series mostly up to 45.8 µM. In outline: as §1
The nature of experiment [13]: Quantitative High-Throughput drug screen in 47 multiple myeloma cell lines against the NCATS MIPE library collection: ARP1_JJKsccF8 cell viability assay (AID 1918928; note: nearly all actives have a fitted effect of over 40% in size; note: potency is the fitted concentration of half-maximal effect). The note with it: ARP1 myeloma cells viability, CellTiter-Glo ATP, 48 h; series mostly up to 45.8 µM. In outline: as §4
Experiment [14] can be described thus: Quantitative High-Throughput drug screen in 47 multiple myeloma cell lines against the NCATS MIPE library collection: Karpas620_DSMZ cell viability assay (AID 1918959). Note: nearly all actives have a fitted effect of over 30% in size. Note: potency is the fitted concentration of half-maximal effect. The note with it: Karpas620 myeloma viability, CellTiter-Glo ATP luminescence, 48 h; series mostly up to 45.8 µM. Summed up: as §3
Experiment [15] in a line: Quantitative High-Throughput drug screen in 47 multiple myeloma cell lines against the NCATS MIPE library collection: JJN3_DSMZ cell viability assay (AID 1918966; note: nearly all actives have a fitted effect of over 50% in size; note: potency is the fitted concentration of half-maximal effect). To be noted: JJN3 myeloma cells viability, CellTiter-Glo ATP, 48 h; series mostly up to 45.8 µM. In outline: as §1

Records with an inconclusive call do not appear. Calls of active or inactive are those of the source. Calls come from the whole dose curve; as a rule, active = well fitted curve in the direction sought with a large enough effect; inconclusive = small, poorly fitted or top-dose-only effect, or another doubt; inactive = no such curve, though single readings can be large; an effect the other way counts as inactive or inconclusive.

Phospholipid hydroperoxide glutathione peroxidase GPX4 (Homo sapiens), sequence (P36969 whole entry, looked up): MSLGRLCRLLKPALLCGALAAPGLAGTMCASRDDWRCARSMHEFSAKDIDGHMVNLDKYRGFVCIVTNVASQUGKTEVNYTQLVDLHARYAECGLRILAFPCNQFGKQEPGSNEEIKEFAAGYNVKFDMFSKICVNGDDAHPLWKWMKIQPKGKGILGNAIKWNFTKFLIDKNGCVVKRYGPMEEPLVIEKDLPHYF

As to `Clc1ccccc1C(c1ccccc1)(c1ccccc1)n1ccnc1`, the Potency entry in experiment [1], in [2] and in [4] was “inactive” throughout. The Potency in [3] was 0.0093 µM (active); in [5], 18.7 µM (active); in experiment [6] it was 0.0743 µM (active); in [7], 16.6 µM (active); in experiment [8] it was 14.8 µM (active).

As for `Clc1ccc(C(c2ccccc2Cl)C(Cl)Cl)cc1` (stereo unspecified), the Potency entry in experiment [1] and in experiment [8] was “inactive” throughout. Further, the figures for the Potency in experiment [9] and in [5] were 1.87 µM (active) and 20.9 µM (active), respectively.

Take `COc1ccc2[nH]cc(CCNC(C)=O)c2c1`: the Potency result in [1], in experiment [2], in [10], in [11], in experiment [3] and in experiment [8] was “inactive” each time. The values for the Potency in [9] and in experiment [6] were 0.235 µM (active) and 0.0074 µM (active), respectively.

For `Cc1ccccc1N1C(=O)c2cc(S(N)(=O)=O)c(Cl)cc2NC1C` (stereo unspecified), the Potency result in experiment [1], in experiment [12], in experiment [2], in experiment [9], in experiment [13] and in experiment [10] was “inactive” each time. The Potency result in [14], in experiment [11], in [4], in [5] and in experiment [8] was “inactive” in each case. In addition, the Potency in experiment [15] was 4.69 µM (active).

Consider `CN1C(C(=O)Nc2ccccn2)=C(O)c2ccccc2S1(=O)=O`, for which the Potency result in experiment [1], in experiment [2], in experiment [13], in experiment [10], in experiment [11] and in [3] was “inactive” each time. Further, the Potency result in experiment [5], in experiment [15] and in experiment [8] was “inactive” throughout.

As to `CC(C)NCC(O)c1ccc(O)c(O)c1` (stereo unspecified), the Potency entry in experiment [1], in experiment [4], in experiment [5] and in experiment [8] was “inactive” each time. Further, the Potency was 14.8 µM (active) in experiment [2]; 5.26 µM (active) in experiment [9]; 5.9 µM (active) in experiment [10]; 14.8 µM (active) in experiment [14]; 2.64 µM (active) in experiment [11]; 1.48 µM (active) in experiment [3]. Also, the Potency was 13.2 µM (active) in experiment [6] and 20.9 µM (active) in experiment [15].

With `CC(COc1ccccc1)N(CCCl)Cc1ccccc1` (stereo unspecified), the Potency entry in [1], in experiment [12], in [9], in experiment [13], in experiment [11] and in experiment [5] was “inactive” each time. Moreover, the Potency result in [7] and in experiment [15] was “inactive” in each case. For the same molecule, the Potency in experiment [10] was 16.6 µM (active).

Take `NS(=O)(=O)c1cc2c(cc1Cl)NCNS2(=O)=O`: the Potency result in experiment [1], in experiment [12], in experiment [13], in experiment [10], in experiment [11] and in [7] was “inactive” each time. Further, the results for the Potency in [3], in [15] and in [8] were 0.0066 µM (active), 7.43 µM (active) and 9.35 µM (active), respectively.

As to `CC12CC3CC(C)(C1)CC(N)(C3)C2`, the Potency result in [1], in experiment [13], in experiment [10], in experiment [3] and in [6] was “inactive” each time. For the same molecule, the Potency in [7] was 20.9 µM (active).

`O=C1N(c2ccccc2)c2ccccc2C1(Cc1ccncc1)Cc1ccncc1`: the Potency entry in experiment [1], in experiment [12], in experiment [9], in experiment [13], in experiment [11] and in experiment [4] was “inactive” in each case. Besides, the Potency result in experiment [5], in [15] and in [8] was “inactive” throughout.

As for `O=c1c(O)c(-c2ccc(O)c(O)c2)oc2cc(O)cc(O)c12`, the Potency entry in experiment [1] is “inactive”. Moreover, the Potency in experiment [12] was 11.8 µM (active); in [2], 20.9 µM (active); in experiment [3], 0.0166 µM (active); in [7], 11.8 µM (active); in [8], 20.9 µM (active).

`Cc1cn([C@H]2C=C[C@@H](CO)O2)c(=O)[nH]c1=O`: the Potency entry in [1], in experiment [2], in [9], in [13], in [10] and in [11] was “inactive” each time. Besides, the Potency result in experiment [6] and in experiment [8] was “inactive” each time. In addition, in experiment [3], the Potency is 0.0108 µM (active).

Consider `CCC1(C)CC(=O)NC1=O` (stereo unspecified), for which the Potency result in experiment [1], in experiment [12], in experiment [2], in experiment [9], in experiment [13] and in experiment [14] was “inactive” in each case. Also, the Potency entry in experiment [11], in [4], in experiment [5], in [7] and in experiment [8] was “inactive” throughout. Further, in [10], the Potency is 0.0037 µM (active).

In the case of `OCCN(CCO)c1nc(N2CCCCC2)c2nc(N(CCO)CCO)nc(N3CCCCC3)c2n1`, the Potency entry in experiment [1] is “inactive”. In addition, the Potency in [12], in [9], in experiment [6] and in experiment [15] was 23.5 µM (active) in each case.

In the case of `COc1cc2nc(N3CCN(C(=O)C4COc5ccccc5O4)CC3)nc(N)c2cc1OC` (stereo unspecified), the Potency result in experiment [1] and in experiment [2] was “inactive” in each case. Moreover, the values for the Potency in experiment [11], in [7] and in experiment [8] were 5.9 µM (active), 20.9 µM (active) and 18.7 µM (active), respectively.

As to `O=c1[nH]cc(F)c(=O)[nH]1`, the Potency entry in [1], in experiment [2], in [14] and in experiment [8] was “inactive” in each case. Moreover, the Potency in experiment [13] is 1.87 µM (active); in [11], 10.5 µM (active); in [5] it was 20.9 µM (active); in experiment [7] it was 5.26 µM (active).

The values above are taken from PubChem BioAssay (NCATS).
